Among all 370,000 compounds or so, about 4,700 (1.3%) were called active. What follows is part of a selection rich in actives, with near analogues and random picks from the rest. Values without a mark were called inactive.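 The calls were made as follows: active = inhibition above the plate cutoff, the mean of all test compounds on that plate plus 3 SD (cut at about 35% in these data); inactive = the rest.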
Assay: binders of r(CAG) RNA repeats, primary screen, biochemical, fluorescence (AID 651821);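 also: 0% = DMSO alone and 100% = 100 µM mitoxantrone as full dye displacement; higher means more dye released from RNA so lower well fluorescence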
Conditions: r(CAG) RNA repeat, TO-PRO-1 dye displacement fluorescence; at 3 µM; active compounds read high

Row | SMILES | inhibition
1 | O=C(NC1CCC1)c1ccc(C#Cc2cccc(F)c2)c[n+]1[O-] | 1.31%
2 | CC(C)NC(=O)c1ccc(Sc2ccccc2)c([N+](=O)[O-])c1 | -3.38%
3 | O=C(Nc1nncs1)c1cccc(S(=O)(=O)N2CCCCC2)c1 | 0.89%
4 | CCOc1ccc(CC(=O)Nc2ccc(S(=O)(=O)Nc3cc(C)on3)cc2)cc1OCC | 22.4%
5 | COc1ccc(Cn2c(O)c(/C=C3/C=CC=N3)c(=O)[nH]c2=O)cc1 | 4.64%
6 | CC1(C)CC(=O)C=C(NCCN2CCNCC2)C1 | -4.08%
7 | CCOC(=O)N1CCN(C(=O)C[C@@H]2C(=O)N(CCc3ccc(Cl)cc3)C3=CCCC[C@]32C(=O)OCC)CC1 | 3.44%
8 | COC(=O)c1ccccc1-n1cc(COC(=O)NCCc2ccccc2)nn1 | 1.18%
9 | COCCN(Cc1ccccc1)C(=O)Cc1ccc(S(=O)(=O)N2CCOCC2)s1 | 0.74%
10 | C=CCN1C(C(=O)OC)CN(Cc2cn(Cc3ccccc3)nn2)CCS1(=O)=O (stereo not drawn) | 3.76%
11 | Nc1nc(CSc2nnnn2-c2ccccc2)nc(Nc2ccccc2)n1 | 7.48%
12 | O=S(=O)(NCCc1ccc(Cl)cc1)c1cccs1 | -4.34%
13 | NC(=O)CCN1CCN(S(=O)(=O)/C=C/c2ccccc2)CC1 | -0.01%
14 | CC(C)N1CCCCC(NC(=O)C(C)(C)C)C1=O (stereo not drawn) | 0.73%
15 | COCc1[nH]nc2c1C(c1ccccc1)N(c1ccccc1)C2=O (stereo not drawn) | -0.7%
16 | COc1ccc(CCNS(=O)(=O)c2ccc(Cl)s2)cc1OC | -4.15%
17 | CC(C)[C@H](NC(=O)OCc1ccccc1)C(=O)OCc1ccccc1 | -7.02%
18 | O=C1C2C3C=CC(C3)C2C(=O)N1c1ccc(S(=O)(=O)Nc2nccs2)cc1 (stereo not drawn) | 0.76%
19 | O=C(CCCCCN1C(=O)C2C3C=CC(C3)C2C1=O)Nc1ccccc1 (stereo not drawn) | -0.35%
20 | COc1ccc(C(N)c2csc(NC(=O)Nc3cccc(C(F)(F)F)c3)n2)cc1 (stereo not drawn) | 49.1% (active)
21 | O=C(C(=O)N1CCC(CNC(=O)c2cccnc2Cl)CC1)c1cccs1 | 2.4%
22 | CCN(CC)C(=O)CSC(Nc1cccc(F)c1)=C(C#N)C#N | 56.7% (active)
23 | COc1cccc(CC(=O)N2CCN(C(=O)C(=O)c3cccc(C(F)(F)F)c3)CC2)c1 | -1.34%
24 | COc1cc(OC)c(S(=O)(=O)Nc2ccccc2C(=O)O)cc1S(=O)(=O)Nc1ccccc1C(=O)O | 63.4% (active)

Row | SMILES | inhibition
25 | O=C(COc1ccccc1Cl)Nn1cnnc1 | 2.37%
26 | COc1ccc(-c2csc3ncnc(Oc4ccc5c(C)cc(=O)oc5c4)c23)cc1 | 0.56%
27 | COC(=O)c1cccc(NC(=O)CSc2nc(C)cc(=O)[nH]2)c1 | 6.31%
28 | Cc1noc(C)c1S(=O)(=O)NCCc1ccc(S(N)(=O)=O)cc1 | 2.53%
29 | CC(Oc1cccc(Cl)c1)C(=O)Nc1ccc(S(=O)(=O)Nc2ncccn2)cc1 (stereo not drawn) | 8.9%
30 | O=C(COc1ccc2c(C(F)(F)F)cc(=O)oc2c1)Nc1ccc2c(c1)OCCO2 | 4.46%
31 | CCn1cc(C(=O)N2CCN(C3CCCCC3)CC2)c2cc(OC)c(OC)cc2c1=O | -10.2%
32 | CCCCC[C@@H]1C=C(C(=O)O)[C@H](c2ccc(C#N)cc2)N1S(=O)(=O)c1ccc(C)cc1 | 62.3% (active)
33 | CC(=O)N1c2ccc(S(=O)(=O)N3CCC(C(=O)NCc4ccc(F)cc4)CC3)cc2CC1C (stereo not drawn) | 1.14%
34 | O=C(CSc1nc2ccccc2s1)N=Nc1c(O)[nH]c2ccccc12 | 10.6%
35 | O=C(Nc1ccc(S(=O)(=O)Nc2nccs2)cc1)c1cc(=O)[nH]c2ccccc12 | 25.9%
36 | C[C@H]1[C@H](c2ccccc2)Oc2cc(Br)ccc2S(=O)(=O)N1Cc1cccc(F)c1 | 3.74%
37 | C/C=C/c1ccc(OCC(=O)NNC(=O)CN(C)S(=O)(=O)c2ccc(C)cc2)c(OC)c1 | 1.87%
38 | CCN(CC(=O)NCc1cccs1)C(=O)c1cccc(S(=O)(=O)Nc2ccccc2OC)c1 | -2.88%
39 | C=CCN1C(=O)[C@@H](CC(=O)NCC2CCCCC2)[C@]2(C(=O)OC)CCCCC=C12 | 2.39%
40 | COC(=O)[C@]12C[C@H](CC(=O)NCc3ccc(C)o3)C(=O)N(CCC3=CCCCC3)C1=C[C@H](C(C)(C)C)O[C@@H]2C | 0.73%
41 | O=C1C=C(c2ccc(Cl)cc2)C(=O)N1Nc1ccccc1 | 8.98%
42 | NC(=O)c1c(Nc2nc3c(F)cccc3s2)sc2c1CCCC2 | 52.5% (active)
43 | COP(=O)(O)CNC(=O)OCc1ccccc1 | 3.7%
44 | Cc1oc2cc([N+](=O)[O-])c(O)c([N+](=O)[O-])c2c1C(=O)c1ccc(Br)cc1 | 67.6% (active)
45 | CC(=O)c1ccc(NC(=O)C2CC(=O)Nc3nc4ccccc4n32)cc1 (stereo not drawn) | 2.8%
46 | C=CS(=O)(=O)N(Cc1nnn(Cc2ccccc2)c1Br)[C@H](C(=O)OC)C(C)C | -1.47%
47 | COc1ccccc1C(=O)NCCC(=O)NN1C(=O)NC2(CCCCC2)C1=O | -4.93%
48 | Cc1c(CC(=O)NCC(=O)NCC(=O)O)c(=O)oc2cc3oc4c(c3cc12)CCCC4 | 11.3%

Row | SMILES | inhibition
49 | Cc1noc(NS(=O)(=O)c2ccc(NC(=O)c3oc4ccc(F)cc4c3C)cc2)c1C | 75.7% (active)
50 | COC(=O)c1scc(C)c1NC(=O)CSc1ccc(Cl)cc1 | -5.15%
51 | O=C(NCc1ccccc1)[C@H]1CCCN1C(=O)[C@H]1CCCN1C(=O)c1cc(F)cc(F)c1 | -2.08%
52 | Cc1noc(C)c1S(=O)(=O)Nc1ccc(C(=O)O)cc1 | -0.8%
53 | CCOC(=O)Cn1c2c(n(-c3ccc(F)cc3)c1=O)C=C(c1ccccc1)[C@@H](C)C(C(=O)N(C)C1CCCCC1)=C2 | 7.36%
54 | COc1ccc(-c2nc3ccc(Br)cn3c2Cc2ccc(C)cc2)cc1OC | 40.1% (active)
55 | O=C(CSc1nnc(COc2ccccc2)n1-c1ccc(Cl)cc1)Nc1ccc2c(c1)OCO2 | 5.42%
56 | COc1ccc(Cl)cc1NC(=O)COC(=O)C(CC(C)C)N1C(=O)C2CC=CCC2C1=O (stereo not drawn) | -0.39%
57 | O=C(Nc1cccc(F)c1)c1coc(=O)c(Br)c1 | 1.62%
58 | CCOC(=O)CNC(=O)N(C)[C@H]1C[C@H]2c3[nH]c4c(-c5ccc6c(c5)OCO6)cccc4c3CCN2C(=O)[C@H]1[C@H](C)O | 9.34%
59 | COc1cc2ccccc2cc1C(=O)Nc1ccc(S(=O)(=O)Nc2cc(C)on2)cc1 | 67.5% (active)
60 | CCOC(=O)C1CSCCS(=O)(=O)N1Cc1ccc(Cl)cc1 (stereo not drawn) | 1.28%
61 | CCCCOCC1CN(CCCC)S(=O)(=O)c2c(Oc3ccc(F)cc3)cccc2O1 (stereo not drawn) | 2.41%
62 | CC(CCN1CCC(C(O)(c2ccccc2)c2ccccc2)CC1)Oc1ccc([N+](=O)[O-])cc1Cl (stereo not drawn) | 2.17%
63 | COC(=O)c1c(NC(=O)C2CC(C)=C(C)CC2C(=O)O)sc2c1CCCCC2 (stereo not drawn) | 53.5% (active)
64 | CCC(c1ccc(NC(=O)OC(C)(C)C)cc1)c1cc(OC)cc(OC)c1 (stereo not drawn) | 3.19%
65 | COC(=O)[C@]12C[C@H](CC(=O)NCCCN3CCCC3=O)C(=O)N(CCc3ccc(OC)c(OC)c3)C1=C[C@H](COCc1ccccc1)O[C@@H]2C | 3.23%
66 | Cc1ccc(S(=O)(=O)N(C)CC(=O)NCCc2c[nH]c3ccccc23)cc1 | 0.8%
67 | COC(=O)[C@]12C[C@H](CC(=O)NCc3ccccc3)C(=O)N(CCC3=CCCCC3)C1=C[C@H](C(C)(C)C)O[C@@H]2C | 1.7%
68 | Cc1ccccc1OS(=O)(=O)c1cccc([N+](=O)[O-])c1 | 0.69%
69 | CCOc1cc(C)ccc1OCc1nnc(SCC(=O)Nc2cccc(C(=O)O)c2)n1-c1ccccc1 | 42% (active)
70 | CCOc1ccc(-n2c(SCC(=O)Nc3cc(C)c(NC(=O)c4ccccc4)cc3OC)nnc2-c2cccc(Cl)c2)cc1 | 12.6%
71 | COC(=O)C1=C(C(=O)OC)C2C=C(C(C)C)C1C(=O)C2(C)O (stereo not drawn) | 2.51%
72 | Clc1ccccc1CSc1nnc(-c2ccco2)c(-c2ccco2)n1 | 54.8% (active)

Row | SMILES | inhibition
73 | COC(=O)C[C@@H]1CC[C@@H]2[C@@H](COc3ccc(NC(=O)Nc4ccc(F)c(F)c4)cc3C(=O)N2C)O1 | 3.67%
74 | COc1ccc(NS(=O)(=O)c2ccc(C(=O)Nc3c(C)n(C)n(-c4ccccc4)c3=O)cc2)cc1 | 10.7%
75 | CCCc1nc2c([nH]1)C(c1cccnc1)C(C#N)=C(N)O2 (stereo not drawn) | 0.75%
76 | COc1ccnc(C(=O)N2CCC(Oc3cccnc3)CC2)c1 | 2.96%
77 | COc1ccc(NC(=O)c2cn(-c3ccccc3)nc2SC)cc1 | 5.53%
78 | Cc1ccc(CSc2nc(-c3ccccc3)c(C#N)c(=O)[nH]2)cc1 | 84.2% (active)
79 | C=CCN(C)CC#Cc1ccccc1 | -0.11%
80 | COC(=O)c1sc(-c2ccc(C(C)(C)C)cc2)cc1NC(=O)/C=C/C(=O)O | 36.6% (active)
81 | COC(=O)c1c(C)oc2ccc(N(C(=O)Oc3ccccc3)S(=O)(=O)c3ccccc3)cc12 | 5.17%
82 | Cc1c(Cl)cccc1NC(=O)CCC(=O)N/N=C/c1ccco1 | -4.6%
83 | COc1cc(NC(=O)COc2ccccc2Cl)ccc1NC(=O)C(C)C | -5.61%
84 | Cc1noc(C)c1NC(=O)Nc1ccc2c(c1)C(=O)N([C@H](C)CO)C[C@H](C)[C@H](CN(C)Cc1ccncc1)OCCCC[C@@H](C)O2 | 6.45%
85 | C=CCN1[C@@H](Cc2ccccc2)COc2cccc(N3CCSCC3)c2S1(=O)=O | 5.53%
86 | NNc1cccc(C=Cc2ccccc2)cc1=O | 40.1% (active)
87 | O=C(O)c1ccc(NN=CC2=C(N3CCOCC3)/C(=C/c3ccccc3)CC2)cc1 | 48.1% (active)
88 | O=C(NC1CCCC1)C1CSCCS(=O)(=O)N1Cc1ccccc1 (stereo not drawn) | 4%
89 | Cc1ccc([C@@H]2CC=C(C(=O)O)[C@H](c3cccc(Cl)c3)N2S(=O)(=O)c2ccc(C)cc2)cc1 | 77.2% (active)
90 | O=C(NS(=O)(=O)c1cccs1)[C@H]1O[C@@H](n2ccc(=O)[nH]c2=O)[C@H](O)[C@@H]1O | 1.16%
91 | COc1ccc(OC)c(-n2cc3c(=O)n(C)c(=O)n(C)c3c2)c1 | 2.65%
92 | Cc1cc(OC(C)C(=O)Nc2ccc(S(=O)(=O)Nc3onc(C)c3C)cc2)cc(C)c1Cl (stereo not drawn) | 75.6% (active)
93 | Cc1noc(NS(=O)(=O)c2ccc(NC(=O)C34CCC(CC3)C4)cc2)c1C | 2.57%

Source: PubChem BioAssay AID651821 (The Scripps Research Institute Molecular Screening Center, 2012)
